Inconclusive results are not listed. The source made the active and inactive calls. Unless noted, the call rests on the fitted dose curve; in most records, active means well fitted curve in the direction sought with a large enough effect in the repeat runs; inconclusive means weak or mixed curves; inactive means no such curve, though single readings can be large; an effect the other way counts as inactive or inconclusive.
Experiments:
[1] = molecular target: Estrogen receptor (Homo sapiens) (UniProt P03372); test: qHTS assay to identify small molecule antagonists of the estrogen receptor alpha (ER-alpha) signaling pathway (AID 743069; active means well fitted curve in the direction sought with a large enough effect in the signal ratio in the repeat runs, not every such curve was filed as active; the % refers to the signal ratio)
Estrogen receptor (Homo sapiens), sequence (P03372 whole entry, looked up): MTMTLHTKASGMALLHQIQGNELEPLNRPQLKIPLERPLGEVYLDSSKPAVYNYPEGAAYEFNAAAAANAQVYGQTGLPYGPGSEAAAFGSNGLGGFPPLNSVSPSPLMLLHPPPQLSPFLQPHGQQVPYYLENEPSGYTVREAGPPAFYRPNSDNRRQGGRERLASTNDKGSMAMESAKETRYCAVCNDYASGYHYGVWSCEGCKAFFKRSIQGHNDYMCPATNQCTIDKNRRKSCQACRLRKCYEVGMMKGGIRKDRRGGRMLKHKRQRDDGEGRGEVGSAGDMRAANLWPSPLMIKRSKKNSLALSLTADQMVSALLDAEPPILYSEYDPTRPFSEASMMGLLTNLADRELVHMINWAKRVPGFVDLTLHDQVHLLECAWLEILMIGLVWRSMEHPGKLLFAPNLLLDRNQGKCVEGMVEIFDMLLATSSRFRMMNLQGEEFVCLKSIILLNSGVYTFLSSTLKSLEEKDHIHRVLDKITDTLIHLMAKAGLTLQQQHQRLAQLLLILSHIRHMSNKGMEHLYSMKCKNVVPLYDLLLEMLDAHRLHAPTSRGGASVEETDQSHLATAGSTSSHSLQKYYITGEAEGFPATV
Summary of the method: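 ER-alpha-UAS-bla GripTite HEK293 line; 2% charcoal-stripped FBS overnight; plated, 4 hr 37C/5% CO2; cpd in DMSO + 17beta-estradiol, 18 hr 37C; LiveBLAzer B/G FRET substrate 2 hr RT; fluorescence intensity.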

[2] = qHTS assay to identify small molecule antagonists of the estrogen receptor alpha (ER-alpha) signaling pathway - cell viability counter screen (AID 743074; calls by dose curve;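 further: HEK293 cells carrying ER-alpha-UAS-bla reporter stimulated with 17beta-estradiol; nearly all actives have a fitted effect of over 45% in size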)
[3] = molecular target: Estrogen receptor (Homo sapiens) (UniProt P03372); test: qHTS assay to identify small molecule agonists of the estrogen receptor alpha (ER-alpha) signaling pathway (AID 743075; calls by dose curve;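 further: HEK293 GripTite cells with ER-alpha and UAS-driven beta-lactamase reporter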)
[4] = molecular target: Estrogen receptor (Homo sapiens) (UniProt P03372); test: qHTS assay to identify small molecule agonists of the estrogen receptor alpha (ER-alpha) signaling pathway using the BG1 cell line (AID 743079); further: nearly all actives have a fitted effect of over 20% in size
[5] = qHTS assay to identify small molecule antagonists of the estrogen receptor alpha (ER-alpha) signaling pathway using the BG1 cell line (AID 743080; calls by dose curve;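 further: BG1 cells stimulated with 17beta-estradiol alongside compound; series mostly up to about 70 µM; nearly all actives have a fitted effect of over 25% in size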)
Summary of the method: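 Quantitative HTS on the Tox21 10K library: BG1 cells with endogenous ER-alpha and ERE-luciferase reporter, 17beta-estradiol stimulation, 21.5 h compound exposure, luminescence endpoint with parallel fluorescence cytotoxicity counter-read.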

[6] = qHTS assay to identify small molecule antagonists of the estrogen receptor alpha (ER-alpha) signaling pathway using the BG1 cell line - cell viability counter screen (AID 743081);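 further: compound given together with 17beta-estradiol as the ER stimulus; series mostly up to about 70 µM; nearly all actives have a fitted effect of over 45% in size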
Aromatase (Homo sapiens) = Aromatase (Homo sapiens) (UniProt P11511); test: qHTS assay to identify aromatase inhibitors (AID 743083); further: series mostly up to about 70 µM; nearly all actives have a fitted effect of over 55% in size
Aromatase (Homo sapiens), sequence (P11511 whole entry, looked up): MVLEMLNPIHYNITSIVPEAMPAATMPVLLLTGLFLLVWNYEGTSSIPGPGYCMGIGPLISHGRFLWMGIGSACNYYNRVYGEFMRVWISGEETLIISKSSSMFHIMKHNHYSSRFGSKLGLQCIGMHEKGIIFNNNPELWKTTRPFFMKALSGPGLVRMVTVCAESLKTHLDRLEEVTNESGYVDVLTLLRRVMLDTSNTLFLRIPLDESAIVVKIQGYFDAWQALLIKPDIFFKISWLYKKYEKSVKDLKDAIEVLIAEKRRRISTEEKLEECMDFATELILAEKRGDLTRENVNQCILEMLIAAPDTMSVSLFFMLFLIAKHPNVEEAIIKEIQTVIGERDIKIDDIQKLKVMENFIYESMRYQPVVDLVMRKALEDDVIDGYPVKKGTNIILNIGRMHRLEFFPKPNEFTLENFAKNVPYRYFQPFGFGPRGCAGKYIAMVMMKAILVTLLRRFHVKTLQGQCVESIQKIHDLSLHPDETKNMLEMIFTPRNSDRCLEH

[7] = qHTS assay to identify aromatase inhibitors - cell viability counter screen (AID 743084);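 further: cells stimulated with testosterone during compound exposure; nearly all actives have a fitted effect of over 55% in size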
[8] = molecular target: Aryl hydrocarbon receptor (Homo sapiens) (UniProt P35869); test: qHTS assay to identify small molecule that activate the aryl hydrocarbon receptor (AhR) signaling pathway (AID 743085);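 further: HG2L7.5c1 human HepG2 liver cells with stably integrated DRE-driven firefly reporter; series mostly up to about 70 µM; nearly all actives have a fitted effect of over 15% in size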
Aryl hydrocarbon receptor (Homo sapiens), sequence (P35869 whole entry, looked up): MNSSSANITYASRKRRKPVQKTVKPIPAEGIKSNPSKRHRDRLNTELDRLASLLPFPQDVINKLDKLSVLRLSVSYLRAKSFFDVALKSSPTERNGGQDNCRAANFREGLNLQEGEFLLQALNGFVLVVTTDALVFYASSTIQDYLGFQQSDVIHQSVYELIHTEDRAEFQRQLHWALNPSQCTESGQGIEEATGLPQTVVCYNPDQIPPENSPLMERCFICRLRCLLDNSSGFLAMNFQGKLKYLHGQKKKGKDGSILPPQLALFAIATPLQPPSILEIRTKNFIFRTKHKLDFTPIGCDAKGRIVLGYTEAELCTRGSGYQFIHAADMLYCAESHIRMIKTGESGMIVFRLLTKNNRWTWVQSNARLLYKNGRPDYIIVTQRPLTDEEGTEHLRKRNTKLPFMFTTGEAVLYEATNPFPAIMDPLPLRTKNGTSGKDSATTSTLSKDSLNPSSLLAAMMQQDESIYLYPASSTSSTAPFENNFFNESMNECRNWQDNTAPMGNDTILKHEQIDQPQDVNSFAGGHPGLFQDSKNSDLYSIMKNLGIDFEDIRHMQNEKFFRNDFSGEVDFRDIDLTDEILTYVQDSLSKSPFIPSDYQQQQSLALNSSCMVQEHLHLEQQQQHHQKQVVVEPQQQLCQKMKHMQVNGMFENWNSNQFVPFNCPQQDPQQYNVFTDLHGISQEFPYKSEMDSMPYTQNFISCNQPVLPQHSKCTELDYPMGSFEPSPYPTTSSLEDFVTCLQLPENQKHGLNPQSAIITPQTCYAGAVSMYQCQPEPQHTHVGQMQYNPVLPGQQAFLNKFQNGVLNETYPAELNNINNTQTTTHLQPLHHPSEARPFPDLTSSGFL
Summary of the method: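 24 h compound exposure, 37C, HepG2-derived HG2L7.5c1 cells with DRE-responsive luciferase. Readouts: fluorescence viability, then luminescence at room temperature after 30 min.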

[9] = qHTS assay to identify small molecule that activate the aryl hydrocarbon receptor (AhR) signaling pathway - cell viability counter screen (AID 743086);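 further: HepG2 liver cells carrying the AhR DRE luciferase reporter; series mostly up to about 70 µM; nearly all actives have a fitted effect of over 45% in size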
Summary of the method: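 Cytotoxicity counter screen: CellTiter-Fluor signal (30 min, 37 C) in 4000 HepG2 cells/well carrying the DRE-luciferase reporter, following 24 h compound exposure at 37 C.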

[10] = molecular target: Peroxisome proliferator-activated receptor gamma (Homo sapiens) (UniProt P37231); test: qHTS assay to identify small molecule agonists of the peroxisome proliferator-activated receptor gamma (PPARg) signaling pathway (AID 743094; active means well fitted activation curve with a large enough effect in the signal ratio in the repeat runs, not every such curve was filed as active; the % refers to the signal ratio)
Peroxisome proliferator-activated receptor gamma (Homo sapiens), sequence (P37231 whole entry, looked up): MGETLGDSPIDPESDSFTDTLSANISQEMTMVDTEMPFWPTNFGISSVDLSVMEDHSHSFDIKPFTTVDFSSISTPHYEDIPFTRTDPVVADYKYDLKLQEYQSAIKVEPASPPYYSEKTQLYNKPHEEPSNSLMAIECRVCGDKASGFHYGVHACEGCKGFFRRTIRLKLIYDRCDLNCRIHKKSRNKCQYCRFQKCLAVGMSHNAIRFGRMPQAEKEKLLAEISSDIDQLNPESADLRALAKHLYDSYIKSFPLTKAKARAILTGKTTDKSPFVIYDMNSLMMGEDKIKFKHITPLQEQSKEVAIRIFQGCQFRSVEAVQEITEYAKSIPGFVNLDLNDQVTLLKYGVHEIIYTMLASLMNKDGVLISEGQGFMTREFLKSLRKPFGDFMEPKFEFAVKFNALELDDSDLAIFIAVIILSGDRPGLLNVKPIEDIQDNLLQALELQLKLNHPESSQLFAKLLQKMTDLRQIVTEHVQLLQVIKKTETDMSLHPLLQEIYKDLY
Summary of the method: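 Compounds dissolved in DMSO were added to PPARg UAS-bla HEK293H cells for 17 h at 37C, and reporter expression was quantified by fluorescence intensity after 1 h with LiveBLAzer B/G FRET substrate.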

[11] = molecular target: Peroxisome proliferator-activated receptor gamma (Homo sapiens) (UniProt P37231); test: qHTS assay to identify small molecule antagonists of the peroxisome proliferator-activated receptor gamma (PPARg) signaling pathway (AID 743191; calls by dose curve; further: series mostly up to about 63 µM; nearly all actives have a fitted effect of over 30% in size)
Summary of the method: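 Beta-lactamase reporter under UAS control in HEK293H PPARg-bla cells; compound treatment 17 h at 37C. Read-out: fluorescence intensity after 1 h room-temperature incubation with LiveBLAzer B/G FRET substrate.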

[12] = qHTS assay to identify small molecule antagonists of the peroxisome proliferator-activated receptor gamma (PPARg) signaling pathway - cell viability counter screen (AID 743194); further: nearly all actives have a fitted effect of over 55% in size
Summary of the method: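 Viability was measured as CellTiter-Glo luminescence in GeneBLAzer PPARg UAS-bla HEK293H cells. These cells had been exposed 17 h at 37 C to compounds together with rosiglitazone at 50 nM final, with the beta-lactamase readout taken in the same wells.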

[13] = qHTS assay for small molecule agonists of the antioxidant response element (ARE) signaling pathway - cell viability counter screen (AID 743203; calls by dose curve; further: nearly all actives have a fitted effect of over 55% in size)
Summary of the method: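 Following 16 hrs of compound treatment at 37C, HepG2 cells with an ARE-controlled beta-lactamase gene were lysed with CellTiter-Glo. Luminescence was read after 30 min at room temperature.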

[14] = qHTS assay for small molecule activators of the heat shock response signaling pathway - cell viability counter screen (AID 743209); further: nearly all actives have a fitted effect of over 50% in size
Summary of the method: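 Readout: CellTiter-Glo luminescence, 30 min at room temperature. System: HSE-bla HeLa cells, 1500/well, plated overnight. Treatment: compounds in DMSO, 5 h at 37 C.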

[15] = qHTS assay for small molecule activators of the heat shock response signaling pathway (AID 743210; active means well fitted activation curve with a large enough effect in the signal ratio in the repeat runs, with a control signal flat, not every such curve was filed as active; the % refers to the signal ratio;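 further: HeLa cells with beta-lactamase reporter driven by heat shock elements; series mostly up to about 63 µM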)
Summary of the method: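 HeLa HSE-bla cells, overnight plating; cpd in DMSO 5 h, 37 C; LiveBLAzer B/G FRET substrate 2.5 h RT; fluorescence intensity read.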

[16] = qHTS assay to identify small molecule antagonists of the thyroid receptor (TR) signaling pathway (AID 743065)
Summary of the method: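 Antagonism measured as loss of luciferase signal in GH3 cells stably carrying a TRE-luciferase reporter, co-treated with compound and T3 (1 nM final) for 23.5 h at 37 C. Viability was read in the same well by CellTiter-Fluor.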

[17] = tested on: thyroid hormone receptor (rat, GH3 cells); test: qHTS assay to identify small molecule agonists of the thyroid receptor (TR) signaling pathway (AID 743066; calls by dose curve)
[18] = qHTS assay for small molecule agonists of the antioxidant response element (ARE) signaling pathway (AID 743202; active means well fitted activation curve with a large enough effect in the signal ratio in the repeat runs, not every such curve was filed as active; the % refers to the signal ratio)
Summary of the method: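 Quantitative high-throughput format in HepG2 cells bearing an integrated ARE-beta-lactamase reporter. Compound exposure lasted 16 h at 37 C, and fluorescence was read 2 h after adding LiveBLAzer B/G substrate at room temperature.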

Measured: Potency

CO/N=C(/C(=O)N[C@@H]1C(=O)N2C(C(=O)[O-])=C(C[n+]3ccn4ncccc43)CS[C@H]12)c1nsc(N)n1
not listed: [16] | [17] | [18]
inactive: all other assays above

Cc1c(NC(=O)c2cccnc2)c(=O)n(-c2ccccc2)n1C
not listed: [12] | [18]
inactive: all other assays above

O=C1NC(c2ccccc2)(c2ccccc2)C(=O)N1COP(=O)(O)O
inactive: [11] | [12] | [18] | [13] | [14] | [15]

C=C(C)C1CC=C(C)C(=O)C1 (stereo not drawn)
not listed: [1] | [3] | [4] | [5] | [10] | [11] | [18]
inactive: all other assays above

c1ccc2cnccc2c1
not listed: [1] | [10] | [14] | [18]
inactive: all other assays above

OC[C@@H](O)C(O)[C@@H](O)CO (stereo partly drawn)
not listed: [1] | [2] | [3] | [4] | [5] | [8] | [18]
inactive: all other assays above

OC1(c2ccc(Cl)cc2)CCNCC1
inactive: [11] | [12] | [13] | [14] | [15]

CCCC(=O)Nc1ccc(OCC(O)CNC(C)C)c(C(C)=O)c1 (stereo not drawn)
not listed: [1] | [11] | [16] | [17]
inactive: all other assays above

From PubChem BioAssay (Tox21)
